High-throughput results deposited in PubChem by National Center for Advancing Translational Sciences (NCATS).
Rows were chosen to be rich in hits. Some 5.2% of all compounds tested hit in one or more screens of this group.
Sfp inh = blocks B. subtilis Sfp PPTase activity | Q9F4F7 | Biochemical Sfp PPTase activity, qHTS | Potency, µM, hits mostly inhibitors | 3.5% of 310,000 active;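 note: the enzyme is Sfp with the accession as filed and its product quenches rhodamine fluorescence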
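Fluorescence-quenching assay: 15 nM Sfp-PPTase preincubated 15 min at room temperature with compound, then 5 uM rhodamine-CoA and 12.5 uM BHQ-2-labelled YbbR peptide added. Fluorescence (ex 525/em 598 nm) read at start and after 30 min; difference gives rate.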
Tau ThT inhib = blocks human tau fibril formation measured by thioflavin T; Potency, µM (highest dose often 57.4 µM), most hits filed as inhibitors; recombinant tau K18 P301L, heparin-induced fibrillization, ThT fluorescence; 2.1% of 270,000 active; P10636; AID 1460; note: nearly all actives have a fitted effect of over 55% in size
Target sequence (P10636 561-689 P618L limits assumed): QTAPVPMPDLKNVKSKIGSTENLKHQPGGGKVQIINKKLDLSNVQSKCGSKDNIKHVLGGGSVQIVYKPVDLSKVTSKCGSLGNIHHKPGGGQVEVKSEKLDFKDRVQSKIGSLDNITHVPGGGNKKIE
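In this qHTS, human K18 P301L tau is incubated with compound and heparin for 6 hr at 37 C, and Thioflavin T fluorescence then reports fibril load.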
Tau fluor cs = counter-screen for tau fibril formation inhibitors; tau K18 P301L (four-repeat tau fragment) Alexa594 fluorescence, heparin fibrillization; Potency, µM (doses to about 57.7 µM); 0.93% of 280,000 active; AID 1463; note: nearly all actives have a fitted effect of over 55% in size
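Human K18 P301L tau (15 uM unlabeled plus 0.24 uM Alexa 594-labeled, final) in 100 mM sodium acetate pH 7 was mixed with compound and 20 uM heparin and incubated 6 hr at 37 C.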
Tau FP inhib = inhibitors of human tau fibril formation | 0.39% of 280,000 active | Potency, µM (doses to about 57.7 µM), most hits filed as inhibitors | P10636 | K18 P301L tau heparin fibrillization, Alexa594 FP, 6 h | AID 1468; note: nearly all actives have a fitted effect of over 55% in size
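Human tau K18 […] P301L fragment, 15 uM unlabeled plus 0.24 uM Alexa 594-labeled tau (final), with compound and 20 uM heparin in 100 mM sodium acetate pH 7; 6 hr at 37 C, then Alexa 594 FP read.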
Coupling enz = inhibits coupling enzyme system, counter-screen for aldolase hits; 0.67% of 290,000 active; coupling enzyme system counterscreen, AmpLite Red fluorescence; activity change, negative = inhibition, % at 58.2 µM, hits read low; in the data active = activity change below about -30%
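Activity here indicates interference with the coupling reaction, not aldolase inhibition. Compounds at 57.5 uM final met coupling enzymes for 10 min at RT; substrate and AmpLite Red detection followed, with a 525/598 nm fluorescence read after 20 min.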
Numbers stand for hits; . = inactive; ? = inconclusive; / = no result given; [ ] = remark or other dose. Unless noted, calls come from the whole dose curve; as a rule, active = well fitted curve in the direction sought with a large enough effect; inconclusive = small, poorly fitted or top-dose-only effect, or another doubt; inactive = no such curve, though single readings can be large; an effect the other way counts as inactive or inconclusive.

SMILES	Sfp inh	Tau ThT inhib	Tau fluor cs	Tau FP inhib	Coupling enz
COc1ccc(C2/C(=C(\O)c3ccc4c(c3)OCCO4)C(=O)C(=O)N2Cc2ccco2)c(OC)c1 (stereo not given)	.	.	.	.	.
Nc1nc(N)c(S(=O)(=O)c2ccccc2)c(Nc2ccccc2)n1	/	.	.	?	/
COc1ccc(OC)c(C2CC(c3c(-c4ccccc4)c4cc(Cl)ccc4[nH]c3=O)=NN2S(C)(=O)=O)c1 (stereo not given)	45µM	.	?	.	.
Cc1cc(Cl)ccc1OCC(=O)OCC(=O)Nc1ccc(F)c([N+](=O)[O-])c1	.	?	11µM[quencher]	?	.
CC(=O)c1sc2nc(-c3cccs3)ccc2c1N	50µM	16µM	?	.	.
CCCCCCOc1ccc(/C(C)=N/NC2=NCCN2)cc1	56µM	/	/	/	.
Cc1nc2cnc(N3CCN(C)CC3)nc2n(C2CC2)c1=O	.	/	/	/	.
CCOC(=O)CCN1C(=O)[C@H]2[C@H]3[C@H](O)[C@H](O)C/C(=N/OCC(C)C)[C@@H]3CC[C@@H]2C1=O	.	.[11.5 µM]	.[11.6 µM]	.[11.6 µM]	.
Cc1cc(Nc2cccc(Cl)c2)nc2ccc(NC(=O)Cc3c(F)cccc3Cl)cc12	/	?	7.94µM[quencher]	.	/
CCOC(=O)OCC1OC(c2ccccc2)C=CC1OC(=O)OCC (stereo not given)	.	.[11.5 µM]	.[11.6 µM]	.[11.6 µM]	.
Cc1ccc(C)n1-c1ccc(N(C)C)cc1	40µM	13µM	?	?	-30
CCCCC(CCC(=O)O)(C(=O)OCC)c1csc(Nc2ccccc2)n1 (stereo not given)	.	.	.	.	.
COc1ccc(N2C(=O)C(Cl)=C(N3CCOCC3)C2=O)cc1	.	/	/	/	.
Cc1ccc(S(=O)(=O)N2CCCCC2C(=O)N2CCN(c3ccccc3F)CC2)cc1 (stereo not given)	.	.	.	.	.
O=C(Cc1ccccc1)NC1CCN(Cc2ccccc2)CC1	.	.	.	.	.
C=CCc1cccc(/C=N/NC(=O)CN2CCN(Cc3ccccc3)CC2)c1O	.	/	/	/	.
CCOc1cc(C(=O)Nc2cc3c(cc2N2CCCC2)n(C)c(=O)c(=O)n3C)cc(OCC)c1OCC	/	?	.	.	/
CCCc1nc(SCC(=O)N2CCc3ccccc32)c2c(=O)n(C)c(=O)n(C)c2n1	.	.	.	.	.
CC(C)(SC(=S)N1CCOCC1)C(=O)O	.	.	.	.	.
CC(=O)Oc1ccc(N2C(=O)C3C(C2=O)C2C=CC3C23CC3)cc1[N+](=O)[O-] (stereo not given)	.	?	.	.	.
O=C(c1ccccc1F)N(Cc1cccnc1)Cc1cc2cc3c(cc2[nH]c1=O)OCCO3	.	.	.	.	.
CCOC(=O)c1ccc(NC(=O)CCc2nc(-c3ccc(Cl)cc3)no2)cc1	89µM	?	.	?	.
Cc1cc(C)cc(N2C(=O)CC(Sc3ncn[nH]3)C2=O)c1 (stereo not given)	35µM	?	.	.	.
Oc1ccc(/C=N/Nc2ccc(Cl)nn2)c(O)c1O	10µM	/	/	/	-37.9
Cc1c2cnn(-c3ccccc3)c(=O)c2c(C)n1CC(=O)Nc1ccccc1Br	/	.	.	.	/
SMILES	Sfp inh	Tau ThT inhib	Tau fluor cs	Tau FP inhib	Coupling enz
COc1ccc(NC(=O)CN(Cc2ccccc2)S(=O)(=O)c2ccc(C)cc2)cc1Cl	/	.	.	?	/
CC(C)OC(=O)CC(=O)c1sc2nc3c(cc2c1N)CN(C)CC3	45µM	?	.	.	.
CCOC(=O)c1c(NC(=O)c2nn(CC)cc2Br)sc2c1CCCCC2	20µM	?	.	.	.
O=C(Nc1ccccc1C(F)(F)F)N1CCC(CN2CCc3ccccc3C2)CC1	/	.	.	.	/
COc1ccccc1N1CCN(C(=O)Cc2cccs2)CC1	.	.	.	.	-32.2
COc1cccc(CNS(=O)(=O)c2ccc(-c3cc(C(F)(F)F)on3)s2)c1	/	.	.	.	/
Cc1ccc(N(CC(=O)N/N=C/c2ccco2)S(=O)(=O)c2ccccc2)cc1	32µM	.	.	.	.
CCC1CCCCN1S(=O)(=O)c1ccc(NC(=O)c2nc(SC)ncc2Cl)cc1 (stereo not given)	/	.	?	.	/
Cc1ccc(CNS(=O)(=O)c2ccc3[nH]c4c(c3c2)CCCCC4)cc1	/	.	?	?	/
Cc1nc(N2CCN(Cc3ccc(Cl)cc3)CC2)c2oc3ccccc3c2n1	22µM	?	.	.	.
